T1: UNK ZnF1-3 (human, UniProt Q9C0B0 31-174)
T1 sequence: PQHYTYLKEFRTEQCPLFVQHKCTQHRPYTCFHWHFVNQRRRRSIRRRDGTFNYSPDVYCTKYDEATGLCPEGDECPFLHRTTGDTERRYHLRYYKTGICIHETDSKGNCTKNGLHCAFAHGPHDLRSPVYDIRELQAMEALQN

B1: chr5:176910979:176910980:-_ENSG00000196923_ENST00000355841|hu_hu|FALSE|FALSE (ssRNA)
RNA: GGGAGUUCUACAGUCCGACGAUCCCCAGCGUCGAUCUUGAAGUCACAGCCAUGGCAUUUCGUGCCAAACAUCUUCUCAUAGUCUCGCUCGCAAUAGGGCACGCCCUCCUCCAUGUAGAAGGCCCUGUUCCGGAUGGGCGUCUUCAACAGAGGAUUGAGCAUCA
B2: 118753231_118753351_2268_3pUTR_ENSG00000125354_ENST00000354416|human|control|control (ssRNA)
RNA: GGGAGUUCUACAGUCCGACGAUCUGAAAUACCUCACAAGAAGAAUUCGGUAAGGCUAUCAUUCAAGACUCUAGGCUGGUAAUAAUAUUCAGGUUUAUUCUCCCUUUUGCAUCUGUGGGAUACCCAGAGUUAGAGAGAGGGGAACAACAGAGGAUUGAGCAUCA
B3: chr17:64801638:64801639:+_ENSG00000154229_ENST00000413366|hu_hu|motif|central (ssRNA)
RNA: GGGAGUUCUACAGUCCGACGAUCAUCAAAUACAUAUAUAUACACACACAUAUGUAGUAAGAGCCUAAUCUAUCACGUAAACGGGCCAUUCAUUUUUGAAAUUUUAUCUACAUUUAAAAAGUAAUCUAUCUGAUACAGUGCCCACAACAGAGGAUUGAGCAUCA
B4: 16459948_16460068_3699_3pUTR_ENSMUSG00000024639_ENSMUST00000025541|mouse|control|control (ssRNA)
RNA: GGGAGUUCUACAGUCCGACGAUCAUCCCUAGUCAGAAAUAAACUGACAAAUUUACAUUCUCCUCUCUUAAAAAAGUAAAUAAAAUAACAUUAUUCAAAAUGUGAAUUAGCUAUAAGACAUACAAUUACAUAGAUACAUAUCAACAACAGAGGAUUGAGCAUCA
B5: chr5:151611259:151611260:+_ENSMUSG00000034021_ENSMUST00000016569|mus_mus|FALSE|FALSE (ssRNA)
RNA: GGGAGUUCUACAGUCCGACGAUCGCAUUUCUGAACAUAAUGUUCAAGAAGUAAUAUCUAUACACAAUAACAUUCUAGACUAUUAAAAGCCCAUUCAAAUUACAGAAUUUUAUUGAUACAGUAGAUUAAUAUAAACUGAAAAAACAACAGAGGAUUGAGCAUCA
B6: 66017293_66045708_550_CDS_ENSMUSG00000056515_ENSMUST00000070673|mouse|control|control (ssRNA)
RNA: GGGAGUUCUACAGUCCGACGAUCAGCGUCCUUCAGGGGCACCUCCCUAAUAUCAGAGAGGUCACACUUGUUCCCAGCAAUCGCCAUCACAAUGUUUUCUGGGCCGUGCUCCUUCAGCUCCUUGACCCAUUUUUUCAAGGUAUGCAACAGAGGAUUGAGCAUCA
B7: 25965218_25965338_4171_CDS_ENSG00000143970_ENST00000336112|human|control|control (ssRNA)
RNA: GGGAGUUCUACAGUCCGACGAUCGCCUCUAUAGCUUGGCCCUAUCUGGGUGGGGCUUCCAUACAACUUCGGGGUUUGCAGGGGUGGAAGGAGUAGGGGCUGGUGGGUGGGGCUGUCUGCAGGCAGAGGAAGAACAGUAGAACUCAACAGAGGAUUGAGCAUCA
B8: chr6:41757443:41757444:+_ENSG00000214736_ENST00000398881|hu_mus|hu_hu_hu_mus_False|8_108 (ssRNA)
RNA: GGGAGUUCUACAGUCCGACGAUCGAACUGUCUGCUGGCAACAUCUCAGCCGACACUGGGGGAUGGGGGGGCAGUGGGGGGGGGUUCAGGCAAGGAGAGGGAGUCAACUUCAGCUGCCACUCAGGUAGCUGCCAUCAGUCACAGCAACAGAGGAUUGAGCAUCA
B9: chr6:41757443:41757444:+_ENSG00000214736_ENST00000398881|hu_mus|hu_hu_hu_mus_False|58_108 (ssRNA)
RNA: GGGAGUUCUACAGUCCGACGAUCGAACUGUCUGCUGGCAACAUCUCAGCCGACACUGGGGGAUGGGGGGGCAGUGGGAAACUAGGCAGGCAAGGAGAGGGAGUCAACUUCAGCUGCCACUCAGGUAGGAUCUUGUGGUCACAGCAACAGAGGAUUGAGCAUCA
B10: 53358179_53360397_419_3pUTR_ENSMUSG00000033054_ENSMUST00000035850|mouse|control|control (ssRNA)
RNA: GGGAGUUCUACAGUCCGACGAUCCAUCGCUGCCGCUUGAUUUCUGCAAUUCCAUUUCUCGUUCGAGCUCUCUGAUGGGCAGCAAACCCUGGAGAACUGUGCAUGCUCCUGAUCUGAGAGAGUGUGUGGUCUAGCUUCUUCCAUCAACAGAGGAUUGAGCAUCA
B11: chr6:43255143:43255144:+_ENSG00000146216_ENST00000259750|hu_hu|FALSE|FALSE (ssRNA)
RNA: GGGAGUUCUACAGUCCGACGAUCCUCAGGCCCCCUUCUUCCUCCCAGCUCCAAACCAGGGUGUUGUUGGUCCUGGGGCAGAGGUGAGGCUGGGGGCCCUACAUUCACGGUUCGGUUGGUGGCAAGGAGCAGGCCCAGGGCCUGCAACAGAGGAUUGAGCAUCA
B12: chr6:41757443:41757444:+_ENSG00000214736_ENST00000398881|hu_mus|hu_hu_hu_mus_False|18_108 (ssRNA)
RNA: GGGAGUUCUACAGUCCGACGAUCGAACUGUCUGCUGGCAACAUCUCAGCCGACACUGGGGGAUGGGGGGGCAGUGGGGGGGGGUUCAGGCAAGGAGAGGGAGUCAACUUCAGCUGCUCAAACUUCAGGAUCUUGUGGUCACAGCAACAGAGGAUUGAGCAUCA
B13: chr2:27806210:27806211:+_ENSMUSG00000026837_ENSMUST00000028280|mus_hu|FALSE|FALSE (ssRNA)
RNA: GGGAGUUCUACAGUCCGACGAUCUGUGGUUUCUUUGGCAGCUUCCACGGGCUUCUUGCUGGGGGUGGGCUCCUUCCCUAGGUCUUCGGGGUCUUCGUAGUAGGGGUAUUCGUAGUAAUAGGUCUCACCCUCGCCGUCUCCUUCCAACAGAGGAUUGAGCAUCA
B14: 31370942_31371062_1482_CDS_ENSMUSG00000006307_ENSMUST00000006470|mouse|control|control (ssRNA)
RNA: GGGAGUUCUACAGUCCGACGAUCUCCUGUGGUGGUGCUAGGGUUUGGAGUGGGAGAAAGGGUGCCCUCUGGUCCUGACCGAGCAGCUUCCCUCUCUGCCCGCUGGCUAGGAGUCAGGGGAGGCCUGCCCCUCUUCCUAGAGCACAACAGAGGAUUGAGCAUCA
B15: 8158834_8158954_592_CDS_ENSG00000178921_ENST00000314666|human|control|control (ssRNA)
RNA: GGGAGUUCUACAGUCCGACGAUCAGGGCCAUUGAGGGGUUCCGGCAUGCUCUCAGGGGAGAAACUCUGGAUGGGAUGGGGGAAGUGCUGCUCUGUCAUCCGGUCGUGCAGGGUAGCCAGAGCAAUGGCUUCCACCUCAGCUGACAACAGAGGAUUGAGCAUCA

Whole data set: some 24,000 sequences, median “enrichment r” near 0.99, cut for the highest 2% near 3.7. Shown is part of a subset that was picked to be rich in the highest values.

The target of this experiment is T1, UNK ZnF1-3. Briefly: nsRBNS (natural sequence RNA bind-n-seq); RBNS binding buffer (assumed for nsRBNS): 25 mM Tris pH 7.5, 150 mM KCl, 3 mM MgCl2, 0.01% Triton X-100, 500 ug/ml BSA, 20 U/ml SUPERase-In, 4 C; UNK is unkempt and MSI1 is Musashi-1; names of the RNAs are library labels; protein concentration not given here; high values mean tight binding.
B1 came in with a binding signal of 0.849 enrichment R. For B2, the binding signal stood at 1.58 enrichment R.

B3 returned a binding signal of 1.16 enrichment R.

B4: the binding signal is 1.33 enrichment R. In the case of B5 it was 11 enrichment R. B6 displayed a binding signal of 0.683 enrichment R. For B7, the binding signal stood at 5.58 enrichment R. The value for B8 was 5.65 enrichment R; that for B9 was 1.42 enrichment R; that for B10 was 0.827 enrichment R. B11 showed a binding signal of 0.703 enrichment R.

On to B12, for which the binding signal stood at 4.19 enrichment R.

In turn, B13 yielded a binding signal of 0.604 enrichment R. The value for B14 was 0.887 enrichment R; that for B15 was 0.632 enrichment R.

These data come from publication PMC12136788.
